This note sets out measurements from ChEMBL document CHEMBL3988442, “University of Dundee, Small-Polar-MMV Screening Library” (2021).

Assay [1] deals with T1, Aspartate--tRNA(Asp/Asn) ligase (Mycobacterium tuberculosis (strain ATCC 25618 / H37Rv)) (UniProt P9WFW3).
T1 sequence (whole entry): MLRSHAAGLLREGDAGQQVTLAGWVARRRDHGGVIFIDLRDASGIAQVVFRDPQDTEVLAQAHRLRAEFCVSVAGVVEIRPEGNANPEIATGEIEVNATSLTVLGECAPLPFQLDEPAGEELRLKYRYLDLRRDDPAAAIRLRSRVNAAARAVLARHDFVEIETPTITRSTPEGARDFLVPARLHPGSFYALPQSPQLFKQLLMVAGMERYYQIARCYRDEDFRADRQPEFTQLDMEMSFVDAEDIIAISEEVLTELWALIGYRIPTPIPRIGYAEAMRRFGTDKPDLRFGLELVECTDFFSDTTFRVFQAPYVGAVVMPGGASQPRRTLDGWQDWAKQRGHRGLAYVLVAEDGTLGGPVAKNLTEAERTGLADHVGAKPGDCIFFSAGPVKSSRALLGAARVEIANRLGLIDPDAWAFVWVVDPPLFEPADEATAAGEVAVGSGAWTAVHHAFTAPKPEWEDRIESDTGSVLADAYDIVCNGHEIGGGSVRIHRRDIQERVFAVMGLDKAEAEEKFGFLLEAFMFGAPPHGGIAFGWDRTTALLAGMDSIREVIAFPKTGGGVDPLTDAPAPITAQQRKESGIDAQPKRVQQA
Nature of the assay: Assay for Asp RNA synthetase-1 from Mycobacterium tuberculosis. The note with it: 30 µM. It counts as functional. More on the design: scale not given: direction of the effect not stated beside the values.

Assay [2] concerns the target Shiga toxin 2 (Escherichia coli O157:H7) (UniProt P09385+P09386). Nature of the assay: E. coli 0.157:H7 Shiga Toxin SOP - stx2 screening assay. It counts as functional. Set-up: scale not given: direction of the effect not stated beside the values. As to conditions: 30 µM.

As for `O=C(NCc1ccccc1-n1cccn1)N1CCN2CCCCC2C1` (stereo not given), the results for the Percent Effect in assay [1] and in assay [2] were -6.8% and 3.68%, respectively.

As for `Cc1c(F)cc(C(=O)O)cc1S(=O)(=O)Nc1cccc(C(F)F)c1`, the Percent Effect in assay [1] was -0.0333%; in assay [2], 12.3%.

For `CNC(=O)N1C[C@H]2C[C@H](C(=O)Nc3ccccc3)[C@@H](C1)O2`, the Percent Effect in assay [1] was 2.94%; in assay [2] it was 6.82%.

In the case of `Cc1cccc(C(=O)N2CCCCC2c2ccc(CN(C)C)cc2)n1` (stereo not given), the values for the Percent Effect in assay [1] and in assay [2] were -2.28% and 13.7%, respectively.

On to `CN(CCOc1cccc(CN)c1)C1CCOCC1`, for which the Percent Effect in assay [1] was -0.881%; in assay [2], -50.4%.

Consider `O=C(C1CCOC1)N1CC[C@@H](O)[C@@H]1Cc1ccccc1` (stereo not given in full), for which the Percent Effect was -2.71% in assay [1] and -16.7% in assay [2].

Consider `Cc1nc(C)n(C2CCCN(C(=O)COCc3ccccc3)C2)n1` (stereo not given), for which the values for the Percent Effect in assay [1] and in assay [2] were -4.95% and -2.76%, respectively.

Regarding `Cc1nn(CC(C)C)c(N(C)C)c1CNCc1cccnc1N(C)C`, the Percent Effect turned out to be 0.161% in assay [1] and 24.5% in assay [2].

Turning to `Cc1noc(C)c1CN1CCN(Cc2nccn2C)C(C)C1` (stereo not given), the Percent Effect in assay [1] is -3.74%; in assay [2], 1.27%.

Consider `Cc1ccoc1C(=O)NCC(Cc1ccc(F)cc1)C(N)=O` (stereo not given), for which the figures for the Percent Effect in assay [1] and in assay [2] were -2.1% and 9.66%, respectively.

In the case of `Cn1cc(C[C@H]2[C@H](N3CCOCC3)CCN2C(=O)c2ccco2)cn1`, the values for the Percent Effect in assay [1] and in assay [2] were -2.37% and -0.123%, respectively.

With `COCCNc1nc(C2CCCC2)nc2c1CCNCC2`, the results for the Percent Effect in assay [1] and in assay [2] were 2.87% and -36.8%, respectively.

Take `CN(C)C(=O)[C@@H]1CCO[C@@H]2CCN(Cc3ccc4c(c3)OCO4)C[C@@H]21`: the Percent Effect is -0.534% in assay [1] and -27.6% in assay [2].

Turning to `COCCO[C@H]1CCN(C(=O)C2CCOCC2)[C@H]1Cc1ccncc1`, the figures for the Percent Effect in assay [1] and in assay [2] were 4.84% and -17.6%, respectively.

With `CC(C)n1cnc2c1C(C(=O)NCCC#N)N(Cc1ccccc1)CC2` (stereo not given), the Percent Effect in assay [1] was -1.11%; in assay [2] it was -31.8%.

Turning to `O=C(NC[C@]1(O)CN(Cc2ccccc2F)C[C@H]1O)c1ccccn1`, the Percent Effect in assay [1] stood at 7.9%; in assay [2] it was 19.5%.

On to `CNCC(=O)N1CCCC(c2nccnc2Oc2cccc(F)c2)C1` (stereo not given), for which the Percent Effect in assay [1] was 1.72%; in assay [2], 4.34%.

With `CNC(=O)[C@H]1C[C@@H]2CN(C(=O)c3cscn3)C[C@@H]2N1S(C)(=O)=O`, the Percent Effect was 2.65% in assay [1] and -4.53% in assay [2].

With `COC(=O)c1ccoc1COC(=O)CCc1ccc(OC)c(OC)c1`, the Percent Effect in assay [1] was -3.44%; in assay [2], 0.432%.

In the case of `Cc1cnn(CC2CCCCN2CCC(=O)Nc2cc(C)on2)c1` (stereo not given), the Percent Effect in assay [1] worked out at 1.03%; in assay [2] it was 5.5%.

Turning to `COc1c(C2CCCN2C(=O)c2cc(Cl)c[nH]2)c(C)nn1C` (stereo not given), the values for the Percent Effect in assay [1] and in assay [2] were 0.802% and -13%, respectively.

For `COc1ccc(CCN2CCCC(Cn3nc(C)nc3C)C2)cc1` (stereo not given), the Percent Effect in assay [1] was -3.48%; in assay [2] it was -52.1%.

With `O=c1cc(Cn2ccnc2)nc2n1CCCN(Cc1ccsc1)C2`, the results for the Percent Effect in assay [1] and in assay [2] were -0.029% and -13.8%, respectively.

Consider `Cn1ccc(CN2CCC(COC3CCCC3)CC2)cc1=O`, for which the figures for the Percent Effect in assay [1] and in assay [2] were -0.509% and -19.3%, respectively.

As to `O=C(NCCNc1ncccn1)N1CCCC(C(F)(F)F)C1` (stereo not given), the Percent Effect in assay [1] was determined as 4.41%; in assay [2] it was 1.25%.

With `Cn1ccc(CN2CCCC2c2ccc3c(c2)OCCCO3)cc1=O` (stereo not given), the figures for the Percent Effect in assay [1] and in assay [2] were -1.54% and -60%, respectively.

As to `Cn1cc(CC2CCN(C(=O)NCCc3cccc(O)c3)C2)cn1` (stereo not given), the Percent Effect is -5.03% in assay [1] and -12.2% in assay [2].

As to `Cn1cc(C(=O)CC2CCCN2C(=O)c2cncc3ccccc23)cn1` (stereo not given), the values for the Percent Effect in assay [1] and in assay [2] were -4.82% and -3.94%, respectively.

As for `CC(C)c1cc(NC(=O)CN2CCCC2Cn2cccn2)on1` (stereo not given), the Percent Effect in assay [1] is -1.29%; in assay [2] it was 29.8%.

Consider `COc1cccc(C(=O)N2CCc3ncnc(C)c3CC2)c1`, for which the Percent Effect in assay [1] is -1.32%; in assay [2], -12%.

`Fc1ccc(CN2CCC(c3nccnc3-n3ccnc3)CC2)cc1`: the Percent Effect in assay [1] is -5.52%; in assay [2], -0.684%.

On to `CC(C)NC(=O)CC1COC2(CCN(Cc3ccccc3)CC2)C1` (stereo not given), for which the Percent Effect is -2.02% in assay [1] and -36% in assay [2].

`Cn1c(NCC(O)c2ccc(F)cc2F)c(C#N)c(=O)n(C)c1=O` (stereo not given): the results for the Percent Effect in assay [1] and in assay [2] were -5.91% and -8.41%, respectively.

As for `Cc1cc(OCC(=O)NC(C)c2ccc(N3CCOCC3)cc2)no1` (stereo not given), the Percent Effect in assay [1] is 5.44%; in assay [2], -21.7%.

Regarding `Cc1cccc(C(=O)N2C[C@@H]3OCCN(c4ncccn4)[C@@H]3C2)n1`, the Percent Effect in assay [1] amounted to 2.48%; in assay [2], 2.47%.

Turning to `CC(NC(=O)NCCCN1CCCCCC1)c1nncn1C` (stereo not given), the Percent Effect in assay [1] is 2.07%; in assay [2], -17.6%.

Turning to `COCCCNC(=O)N1CCCC(c2nncn2C)C1` (stereo not given), the Percent Effect in assay [1] was 1.97%; in assay [2] it was 21.1%.

As to `COc1ccccc1CN1CC[C@]2(C[C@H](OC)CO2)C1`, the Percent Effect in assay [1] was -1.25%; in assay [2], -21.1%.

For `NC(=O)c1ccc2c(c1)nc1n2CCN(Cc2ccco2)C1`, the Percent Effect in assay [1] was 6.41%; in assay [2] it was -31.5%.

Regarding `c1cc2c(cc1C1CCCN1Cc1nnnn1C1CC1)OCCO2` (stereo not given), the Percent Effect in assay [1] was -1.25%; in assay [2], 3.61%.

For `Cc1ccc(CN2CC3(CCN(C(=O)c4cscn4)C3)C2)s1`, the Percent Effect in assay [1] is -2.67%; in assay [2] it was -39.3%.

Consider `CN1CC(=O)N(c2cccnc2)CC12CCN(C(=O)c1cccnc1)C2` (stereo not given), for which the Percent Effect in assay [1] is 4.16%; in assay [2], -12%.

Regarding `CCCS(=O)(=O)N1CCC2(CC1)CN(c1ccccn1)CCO2`, the Percent Effect in assay [1] was 2.47%; in assay [2], -46.8%.

Take `Cc1nc(C)n(CC2CCCCN2CCC(=O)Nc2cc(C)on2)n1` (stereo not given): the Percent Effect is -3.42% in assay [1] and 5.91% in assay [2].

In the case of `Cc1cnn(CC2CCCN2C(=O)c2cn(-c3ccccc3)nc2C)c1` (stereo not given), the Percent Effect is 4.47% in assay [1] and 14.6% in assay [2].

As for `CCCc1nc(CN2CCOC(Cn3cncn3)C2)no1` (stereo not given), the values for the Percent Effect in assay [1] and in assay [2] were 0.917% and -23.1%, respectively.

`CN(C)CC1CSCCCN1C(=O)c1ccc(=O)[nH]c1` (stereo not given): the figures for the Percent Effect in assay [1] and in assay [2] were 0.539% and 3.65%, respectively.

For `CN(C)C(=O)[C@H]1C[C@@H]2CN(S(=O)(=O)Cc3ccccc3)C[C@H]1O2`, the Percent Effect is 3.99% in assay [1] and -3.49% in assay [2].

Take `Cc1ccc([C@@H]2CN(S(=O)(=O)c3cccs3)C[C@H]2N(C)C)cc1`: the Percent Effect is -0.804% in assay [1] and 19.8% in assay [2].

As for `CS(=O)(=O)N1CCC(O)(Cn2c(C3CC3)nc3ccccc3c2=O)CC1`, the Percent Effect in assay [1] came out at 1.5%; in assay [2], 11.1%.
